SMILES strings stand for the structures. The campaign covered roughly 2,400 compounds. About 580 (24%) were called active. These entries were drawn from the full list. A number with no mark means an inactive call.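 The calls were made as follows: active = activity change at or above the mean plus 3 SD of buffer wells without dofetilide, per plate; inactive = the rest.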

In this test the target is Potassium voltage-gated channel subfamily KQT member 2 (Rattus norvegicus) (UniProt O88943). As to the kind of experiment: KCNQ2 potentiation in CHO cells – cell-based, FluxOR thallium flux, counter-screen for hERG block protector project, confirmation (AID 1942).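 Also: normalized value minus buffer-control mean plus three SD of buffer wells.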 The note with it: FluxOR thallium flux fluorescence, at 10 µM, active compounds read high. (Counterscreens check selectivity or assay interference.)
Potassium voltage-gated channel subfamily KQT member 2 (Rattus norvegicus), sequence (O88943 whole entry, looked up): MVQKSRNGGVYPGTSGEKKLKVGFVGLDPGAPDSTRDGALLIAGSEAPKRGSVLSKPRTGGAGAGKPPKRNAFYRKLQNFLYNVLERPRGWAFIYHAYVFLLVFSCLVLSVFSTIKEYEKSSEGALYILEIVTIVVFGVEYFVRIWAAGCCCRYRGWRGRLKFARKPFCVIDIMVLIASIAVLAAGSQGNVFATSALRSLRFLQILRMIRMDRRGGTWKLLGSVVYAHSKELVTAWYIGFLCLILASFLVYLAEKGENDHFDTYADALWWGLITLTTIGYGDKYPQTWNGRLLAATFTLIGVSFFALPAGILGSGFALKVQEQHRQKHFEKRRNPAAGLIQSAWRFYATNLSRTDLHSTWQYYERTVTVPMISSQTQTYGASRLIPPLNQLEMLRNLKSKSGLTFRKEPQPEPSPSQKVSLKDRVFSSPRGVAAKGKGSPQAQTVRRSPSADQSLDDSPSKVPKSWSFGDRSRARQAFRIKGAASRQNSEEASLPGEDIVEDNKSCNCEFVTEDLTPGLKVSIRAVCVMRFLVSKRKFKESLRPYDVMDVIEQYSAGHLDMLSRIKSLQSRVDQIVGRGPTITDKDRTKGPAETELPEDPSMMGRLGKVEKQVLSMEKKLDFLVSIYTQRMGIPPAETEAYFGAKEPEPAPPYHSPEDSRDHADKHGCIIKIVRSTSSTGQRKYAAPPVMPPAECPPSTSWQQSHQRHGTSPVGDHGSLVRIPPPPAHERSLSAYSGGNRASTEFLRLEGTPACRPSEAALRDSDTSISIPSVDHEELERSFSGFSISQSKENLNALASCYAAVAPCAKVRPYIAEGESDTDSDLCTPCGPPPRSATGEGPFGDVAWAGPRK
Regarding `O=C(Nc1ccc(Oc2cccnc2)cc1)c1cccc([N+](=O)[O-])c1`, the activity change, less the hit threshold is -14.1%.

Take `CCOC(=O)c1n[nH]n2c1nc(=S)c1ccccc12`: the activity change, less the hit threshold was 49.6% (active).

On to `O=C(CSc1cccc[n+]1[O-])C12CC3CC(CC(C3)C1)C2`, for which the activity change, less the hit threshold is -11.8%.

As for `O=C(COc1ccc2ccccc2c1)NNC(=O)C(=O)Nc1ccccc1`, the activity change, less the hit threshold is 47.2% (active).

Take `CCC(C)C(NC(=O)C(C)NC(=O)CNC(=O)CNC(=O)OCc1ccccc1)C(=O)OC` (stereo not given): the activity change, less the hit threshold was -19.3%.

`COc1ccc(C(=O)NC(=S)N(C)C2CCCCC2)cc1Br`: the activity change, less the hit threshold is 0.5% (active).

In the case of `CCOc1ccc(N(CC)C(=O)COc2cc(=O)n(C)c3ccccc23)cc1`, the activity change, less the hit threshold was -27%.

Regarding `C=CCn1c(=S)[nH]c2cc(-c3ccccc3)sc2c1=O`, the activity change, less the hit threshold is -4.4%.

Regarding `O=C(/C=C/Nc1ccc(F)c(F)c1)c1cccs1`, the activity change, less the hit threshold was -17.4%.

As to `S=c1nc(C2CCCCC2)[nH]c2ccccc12`, the activity change, less the hit threshold is 4.1% (active).

Take `CCOc1cc(N2CCOCC2)c(OCC)cc1NC(=O)Cn1nc(C)c([N+](=O)[O-])c1C`: the activity change, less the hit threshold is -16.6%.

As to `CCOC(=O)Cn1cc(C=O)c2ccccc21`, the activity change, less the hit threshold was -12.9%.

`Cc1cc(C)c(NC(=O)C2CC3CCC2C3)c(C)c1` (stereo not given): the activity change, less the hit threshold is 75.9% (active).

`O=C(COc1ccc(Cl)cc1)NNC(=O)C(=O)NC1CCCCC1`: the activity change, less the hit threshold was -11.2%.

On to `CC(=O)Nc1ccccc1C(=O)C(=O)Nc1ccc(Cl)cc1`, for which the activity change, less the hit threshold is -18.3%.

In the case of `Cc1ccc2nsnc2c1S(=O)(=O)Nc1cccc2nsnc12`, the activity change, less the hit threshold is 3.5% (active).

In the case of `Cc1cccc(C(=O)NC(=S)NNC(=O)COc2c(C)cccc2C)c1`, the activity change, less the hit threshold was -27.8%.

As for `CN(C)c1oc(-c2ccccc2)nc1C#N`, the activity change, less the hit threshold is -16.2%.

As for `Cc1ccc(Nc2cc(C)nn2-c2nc(C)cc(=O)[nH]2)cc1`, the activity change, less the hit threshold is 68.6% (active).

As for `CSc1nc2ccc(S(=O)(=O)N3CCc4ccccc43)cc2s1`, the activity change, less the hit threshold was -21.8%.

For `N#Cc1c(NC(=O)c2cc(-n3cnnc3)ccc2Cl)sc2c1CCCC2`, the activity change, less the hit threshold was -10.6%.

Take `COC(=O)c1cc(-c2ccc(C)cc2)n[nH]1`: the activity change, less the hit threshold was -3.5%.

For the compound `CC(C)C(NC(=O)c1ccccc1)C(=O)N/N=C\c1ccco1` (stereo not given), the activity change, less the hit threshold was -20.2%.

As to `Cc1[nH]c(=O)[nH]c(=O)c1S(=O)(=O)N1CCC(C(=O)NC(C)c2ccccc2)CC1` (stereo not given), the activity change, less the hit threshold was -19.6%.

Take `COCCCN1C(=O)C(=O)/C(=C(/O)c2ccc(S(=O)(=O)N3CCOCC3)cc2)C1c1ccc(F)cc1` (stereo not given): the activity change, less the hit threshold is -9.9%.

Regarding `CCOC(=O)N1CCN(C(=O)c2ccc(Cl)c(S(=O)(=O)Nc3ccccc3)c2)CC1`, the activity change, less the hit threshold was -3.5%.

In the case of `O=c1oc2ccccc2c2c1nc(C(F)(F)F)n2-c1ccccc1`, the activity change, less the hit threshold is -18.1%.

For `Cc1c(-c2ccccc2)sc2nc[nH]c(=S)c12`, the activity change, less the hit threshold was 43.6% (active).

For `CC(NC(=S)NC1CCCCC1)c1ccccc1` (stereo not given), the activity change, less the hit threshold was 6.9% (active).

With `Cc1ccc(CNC(=O)CCc2ccc(S(=O)(=O)NCC(C)C)cc2)cc1`, the activity change, less the hit threshold was -18.2%.

As to `CCOC(=O)c1c(C)oc2cc(Br)c(OC)cc12`, the activity change, less the hit threshold is -14.7%.

For `O=c1cc(O)c2sc(Nc3ccc(F)c(Cl)c3)nc2[nH]1`, the activity change, less the hit threshold is -20.3%.

Consider `Fc1cccc(/C=N/Nc2ccc3ccccc3n2)c1`, for which the activity change, less the hit threshold is -17.9%.

In the case of `CCC(C)(C(=O)NC1CCCC1)N(Cc1ccco1)C(=O)c1ccccn1` (stereo not given), the activity change, less the hit threshold was -21.1%.

Take `CC(Oc1ccc(Br)cc1Br)C(=O)Nc1cccnc1` (stereo not given): the activity change, less the hit threshold is -16.3%.

In the case of `CC1(OC(=O)c2ccc(Cl)nc2)C(=O)C=C2C=C(c3ccc(C#N)cc3)OC=C2C1=O` (stereo not given), the activity change, less the hit threshold was -15.2%.

As for `c1ccc(-c2ccnc3nc(N4CCN(c5ccccc5)CC4)nn23)cc1`, the activity change, less the hit threshold is -26.3%.

`CCOC(=O)Cc1csc(NC(=S)NC(=O)C(C)(C)C)n1`: the activity change, less the hit threshold is -1.3%.

As for `O=C(O)c1ccccc1NC(=O)c1cc2ccccc2oc1=O`, the activity change, less the hit threshold is -5.1%.

Turning to `O=C1c2ccccc2C(=O)N1Cc1cc(-c2ccccc2Cl)no1`, the activity change, less the hit threshold was -14.4%.

For `Cc1nnc(C)n1/N=C/c1cc(Br)cc(Br)c1O`, the activity change, less the hit threshold was 17.8% (active).

As for `Cc1ccc(OC(=O)c2sc3ncn(C)c(=O)c3c2C)cc1`, the activity change, less the hit threshold was -29.2%.

Turning to `O=C(Cn1cncn1)c1ccccc1Br`, the activity change, less the hit threshold is -24%.

In the case of `O=C(NC(=S)N1CCN(c2ccc(C(F)(F)F)cc2[N+](=O)[O-])CC1)c1cccs1`, the activity change, less the hit threshold is 15.6% (active).

Consider `CCOc1ccc(N=Nc2cc(C(C)C)ccc2O)cc1`, for which the activity change, less the hit threshold is -9.1%.

As to `O=C(O)c1c2c(nc3ccccc13)/C(=C/c1cccc([N+](=O)[O-])c1)CCC2`, the activity change, less the hit threshold was -21%.

Consider `Cc1ccc2nc(-c3ccncc3)cc(C(=O)Nc3ccc4c(c3)OCCO4)c2c1`, for which the activity change, less the hit threshold is -19.5%.

With `CN1CCN(S(=O)(=O)c2cccc(S(=O)(=O)c3ccc(Cl)cc3)c2)CC1`, the activity change, less the hit threshold was -17.8%.

As to `Cc1ccccc1C(=O)Nc1nc(=S)ss1`, the activity change, less the hit threshold is 58.6% (active).

Take `O=C(N/N=C/C(Cl)=C/c1ccc([N+](=O)[O-])cc1)C(=O)Nc1ccc(C(=O)O)cc1`: the activity change, less the hit threshold is -18.4%.

Take `Fc1cccc2sc(Nc3nnc(-c4ccccc4)o3)nc12`: the activity change, less the hit threshold was 79.5% (active).

Take `O=C(Nc1ccccc1)N1CCSc2cc(Cl)ccc21`: the activity change, less the hit threshold is -9.1%.

Regarding `Cn1c(=O)cc(-c2ccccc2)c2ccccc21`, the activity change, less the hit threshold was -20.4%.

For the compound `COc1cc2c(cc1OC)CN(C(=O)c1ccc3nc[nH]c3c1)CC2`, the activity change, less the hit threshold was -2.1%.

`Cc1ccc(C)c(NC(=O)C2C3CCCC2C3c2ccccc2)c1` (stereo not given): the activity change, less the hit threshold is -4.2%.

Consider `CC1(C)CC(=O)c2c(nn(-c3ccccc3)c2-c2ccncc2)C1`, for which the activity change, less the hit threshold is -16.4%.

Regarding `COc1cc(NC(=O)c2cc(-c3cccnc3)nc3ccc(C)cc23)c(OC)cc1Cl`, the activity change, less the hit threshold is -13.9%.

For the compound `Cn1nnnc1SCC(=O)NC1CCCc2ccccc21` (stereo not given), the activity change, less the hit threshold is -30.8%.

Turning to `CC(C)Oc1cccc(C(=O)NC(=S)N2CCN(c3ccc(C(F)(F)F)cc3[N+](=O)[O-])CC2)c1`, the activity change, less the hit threshold is -12.3%.

On to `O=C1c2cccc3cccc(c23)C(=O)C1(O)O`, for which the activity change, less the hit threshold is -5.4%.

On to `Oc1ccc(N2CCN(C(c3cccnc3)c3nnnn3Cc3ccccc3)CC2)cc1` (stereo not given), for which the activity change, less the hit threshold is -10.2%.

In the case of `CCOC(=O)c1sc2nc(N3CCOCC3)c3c(c2c1N)CCN(Cc1ccccc1)C3`, the activity change, less the hit threshold was 0.1% (active).

Regarding `CCCOc1ccc(C(=O)NNC(=S)NC(=O)c2ccco2)cc1`, the activity change, less the hit threshold is -27.6%.

Take `CCc1ccc2c(c1)c(N=NC1=NC(=O)CS1)c(O)n2CC`: the activity change, less the hit threshold was 26.5% (active).

Turning to `CCN(CC)C(=S)NC(=O)c1ccc(Cl)cc1Cl`, the activity change, less the hit threshold was 9% (active).

The values are drawn from PubChem BioAssay AID1942 (Johns Hopkins Ion Channel Center, 2009).
